Screening data from PubChem.
hgDAF12 agonist: H. glycines DAF-12 receptor agonists, primary screen, cell-based, luminescence, HEK293, GAL4 fusion, UAS-luciferase | hit rate 1.8% among 370,000 | HEK293 GAL4-hgDAF12 UAS-luciferase reporter, agonist luminescence; normalized to butyrate control | activation, % at 6.8 µM;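 active = activation above a cutoff set at the mean of all screened compounds plus 3 SD, cut at about 10% in these data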
DAX1 inh-1: DAX1 (NR0B1) inhibitors, primary screen, cell-based, HEK293, Gal4-DAX1, luciferase luminescence; HEK293 Gal4-DAX1 luciferase reporter; inhibition, % at 6.75 µM; hit rate 0.99% among 340,000; AID 504766, 2011;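 active = inhibition above the mean over all tested compounds plus 3 SD, cut at about 4.2% in these data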;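 also: inhibition shows as a rise in luminescence from relieved DAX1 repression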
Target sequence (P51843 207-470 limits assumed): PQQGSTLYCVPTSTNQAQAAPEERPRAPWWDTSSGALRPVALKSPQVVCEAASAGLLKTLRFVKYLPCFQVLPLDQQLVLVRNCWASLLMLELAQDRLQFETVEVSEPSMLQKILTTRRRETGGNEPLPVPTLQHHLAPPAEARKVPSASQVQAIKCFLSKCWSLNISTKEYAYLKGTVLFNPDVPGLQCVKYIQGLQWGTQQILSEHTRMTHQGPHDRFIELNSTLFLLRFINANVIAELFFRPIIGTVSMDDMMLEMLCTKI
hcDAF-12 act: H. contortus DAF-12 nuclear receptor activators, primary screen, cell-based, luminescence, HEK293, lit1-tk-luc reporter; HEK293 hcDAF-12 lit1-tk-luc reporter; 0% DMSO, 100% Δ7-dafachronic acid; activation, % at 6.8 µM; hit rate 1.4% among 370,000; AID 652067, 2013;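 active = activation above the mean of all tested compounds plus 3 SD, cut at about 5.5% in these data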
ssDAF-12 act: S. stercoralis DAF-12 nuclear receptor activators, primary screen, cell-based, luminescence, HEK293, GRIP1 co-expression, lit1-tk-luc; activation, % at 6.8 µM; hit rate 1% among 370,000; HEK293 ssDAF-12/GRIP1 lit1-tk-luc reporter; % of 3 µM dafachronic acid response; AID 652126, 2013;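 active = activation above the mean over all tested compounds plus 3 SD, cut at about 0.9% in these data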
DAX1 inh-2: DAX1 (NR0B1) inhibitors on StAR promoter, primary screen, cell-based, luminescence, SF-1 (NR5A1), full-length DAX-1; HEK293T StAR-luciferase reporter, SF-1/DAX-1 repression relief; inhibition, % at 6.8 µM; hit rate 1.1% among 370,000;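 active = inhibition above the mean over all tested compounds plus 3 SD, cut at about 3.6% in these data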;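 also: higher inhibition means more luminescence from relief of DAX-1 repression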
SMARCA2 act: SMARCA2 (BRM) function activators, primary screen, cell-based, luminescence, high throughput; MG213 cells, MMTV-luciferase reporter, dexamethasone, overnight; activation, % at 9.1 µM; hit rate 1% among 370,000; in the data active = activation above about 7.8%
SMARCA2 conf: SMARCA2 (BRM) function activators, confirmation, cell-based, luminescence, triplicate. shares compounds with SMARCA2 act. hit rate 30% among 3,500. MG213 cells, MMTV-luciferase with dexamethasone, overnight; MG213 cells expressing E1A, Rb sequestered; DMSO wells 0%, reference activator 100%. activation, % at 9.1 µM. AID 652260, 2013;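 active = activation above its plate's cutoff, the mean activation of tested wells plus 3 SD, cut at about 7.9% in these data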
VP16 Luc act: GAL4-VP16 luciferase reporter activation, counter-screen for SMARCA2 (BRM) activator project, cell-based, pG5luc, luminescence, high throughput; activation, % at 9.1 µM; hit rate 41% among 3,500; HEK293 GAL4-VP16 pG5luc reporter; scaled: DMSO wells 0%, SAHA wells 100%; shares compounds with SMARCA2 act; AID 686939, 2013;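 active = activation above the solvent-only control well mean plus 3 SD, averaged across control plates, cut at about 5.2% in these data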
Numbers stand for hits; . = inactive; / = no result given. A selection: hits, their analogues and other compounds. The true share with any hit is near 4.8%.

SMILES	hgDAF12 agonist	DAX1 inh-1	hcDAF-12 act	ssDAF-12 act	DAX1 inh-2	SMARCA2 act	SMARCA2 conf	VP16 Luc act
O=C(NCCc1c[nH]c2ccccc12)c1ccccc1	.	.	.	.	.	.	/	/
Cc1cccnc1Nc1nc(-c2ccccn2)cs1	.	.	.	.	.	.	/	/
NC1=NC(=O)/C(=C/C=C/c2cccs2)S1	.	4.8	.	.	.	16	8.6	5.8
O=C(COC(=O)c1ccc(Cl)nc1)c1ccc2c(c1)OCCO2	.	.	.	.	.	10	.	.
COc1ccc(NC(=O)c2ccc(Oc3ncccn3)cc2)cc1	.	.	.	.	.	9.4	.	.
CC(=O)Nc1c(C(=O)O)oc2ccccc12	.	.	.	.	.	8.1	.	.
O=C(CSc1nnc(-c2cccs2)o1)c1cccs1	.	.	.	.	.	8.0	11.9	7.0
CC(C)C(Cl)=NOC(=O)Nc1ccc(S(N)(=O)=O)cc1	.	.	.	.	.	47	.	.
CCOC(=O)Cn1cc(CN2CCS(=O)(=O)N(Cc3ccccc3)C(C(=O)OC)C2)nn1 (configuration not stated)	.	/	.	.	.	.	/	/
COc1cccc(NC(=O)CN2C(=O)c3cccnc3Oc3ccc(Cl)cc32)c1	.	.	.	.	.	8.3	.	.
O=C(c1ccccc1)c1ccc2cc(O)ccc2c1	.	.	.	.	.	.	/	/
Cn1c(CCN2CCCCC2)nc2cc(NC(=O)NC3CCCCC3)ccc21	.	.	.	.	.	.	/	/
C=CCN1C(=O)[C@@H](CC(=O)NCc2cccs2)[C@]2(C(=O)OC)CCCCC=C12	.	/	.	.	.	.	/	/
O=C(N/N=C/C1CC2CCC1C2)c1ccc2c(c1)OCO2 (configuration not stated)	.	.	.	.	.	8.2	.	.
Cc1cc(C(=O)Nc2ccccc2)oc1C	.	.	.	.	.	9.0	.	11
CCc1ccccc1N=Nc1c(N)[nH]n(-c2ccccc2)c1=O	11	/	.	.	.	10	8.1	6.0
COC(=O)CCC(=O)N1C2=NC3=C(C(=O)N(Cc4ccc5c(c4)OCO5)C3=O)C3N(C)c4ccccc4[C@]23C[C@H]1CO (some centres not stated)	.	/	.	.	.	.	/	/
CCS(=O)(=O)Nc1cccc(-c2nc3cccnc3s2)c1	.	.	.	.	.	.	/	/
Cc1cc(-c2ccco2)c(C#N)c2nc3ccccc3n12	.	.	.	.	.	12	41	6.5
COc1ccc(C(=O)OCCCN(C)C2CN(Cc3cn(Cc4ccccc4C(F)(F)F)nn3)S(=O)(=O)C2)cc1OC (configuration not stated)	.	/	.	.	.	.	/	/
COC(=O)c1ccccc1NC(=O)c1c(Br)cnn1C	.	.	.	.	.	.	/	/
Cc1ccc(O)c(C2=Nc3ccccc3N=C(c3cccc([N+](=O)[O-])c3)C2)c1	.	.	.	.	.	8.7	.	.
O=C(NCc1ccc(F)cc1)C(c1cccnc1)N(C(=O)c1csnn1)c1ccccc1 (configuration not stated)	.	.	.	.	.	9.0	.	.
Cc1cc2c(c(=O)o1)[C@@]1(C(=O)N(C)c3ccc([N+](=O)[O-])cc31)C1=C(CCCC1=O)O2	.	/	.	.	.	.	/	/
Clc1ccc(-c2csc(Nc3ccccc3)[n+]2Cc2ccco2)c(Cl)c1	.	.	.	.	.	9.0	.	6.1
SMILES	hgDAF12 agonist	DAX1 inh-1	hcDAF-12 act	ssDAF-12 act	DAX1 inh-2	SMARCA2 act	SMARCA2 conf	VP16 Luc act
O=C1CC2(CCCCC2)CC(=O)N1CCc1ccccc1	.	.	.	.	.	8.0	.	.
COc1ccc(NC(=O)C2CCCN(c3ncccn3)C2)cc1 (configuration not stated)	.	.	.	.	.	8.4	.	5.2
COc1ccc(COC(=O)N/N=C/c2cccs2)cc1	.	.	.	.	.	9.3	.	.
CCc1cc(=O)n2c([nH]c3ccccc32)c1C#N	.	.	.	.	.	.	/	/
O=C(Nc1cccc([N+](=O)[O-])c1)c1ccc([N+](=O)[O-])o1	.	.	.	.	.	15	19	.
O=[N+]([O-])c1ccccc1/C=C/C1Nc2cccc3cccc(c23)N1	.	/	.	.	.	.	/	/
Cc1ccc2c(c1)C1CS(=O)(=O)N(Cc3ccc(F)cc3)CN1C2 (configuration not stated)	.	/	.	.	.	.	/	/
O=C(c1cccc(NC2=NC3CS(=O)(=O)CC3S2)c1)N1CCN(c2ccc(F)cc2)CC1 (configuration not stated)	.	.	.	.	.	8.2	.	.
COc1ccc(C(=O)COC(=O)c2ccco2)cc1	.	.	.	.	.	.	/	/
O=C(/C=C/c1ccccc1)Nc1cccc(C(=O)NCc2ccccc2)c1	.	/	.	.	.	.	/	/
Fc1cccc(-c2cc3nc4c(c(N5CCOCC5)n3n2)CCCC4)c1	.	.	.	.	.	9.4	.	.
COC(=O)[C@]12C[C@H](CC(=O)NCc3cccc4ccccc34)C(=O)N(Cc3ccccc3)C1=C[C@H](C(C)C)O[C@@H]2C1CC1	.	/	.	.	.	.	/	/
CN(C)[C@H]1CCN(c2cccc3c2S(=O)(=O)N(C2CC2)CCCO3)C1	.	/	.	.	.	.	/	/
O=c1c2ccccc2oc2cc(C#CC3(O)CCCCC3)ccc12	.	.	.	.	.	.	/	/
Cc1nccc(-c2cc(-c3ccc(Cl)cc3Cl)no2)n1	.	.	.	.	.	16.2	14.2	.
CC(=O)N1CCc2c(sc(NC(=O)c3ccc([N+](=O)[O-])o3)c2C#N)C1	.	.	.	.	.	.	/	/
CCCCNC(=O)c1ccc(NC(=O)C2CCCO2)cc1 (configuration not stated)	.	.	.	.	.	.	/	/
